# Source: PubChem BioAssay (NCATS)
# Active and inactive are the calls of the source. Calls follow the shape of the dose curve; as a rule, active = well fitted curve in the direction sought with a large enough effect; inconclusive = small, poorly fitted or top-dose-only effect, or another doubt; inactive = no such curve, though single readings can be large or run the other way.
# Biological target: Methanococcus maripaludis chaperonin (MmCpn) (UniProt Q6LX38)
# Test: High-Throughput Screening for Modulators of Cytosolic Chaperonin Activity: MmCpn Primary Screen (AID 488978); also: 0% is about no effect
# Settings: Purified MmCpn ATPase activity, ADP HTRF detection, 10 min; series mostly up to 76.9 µM; activity change, negative = inhibition: at the top concentration
# Source text: Chaperonins are key components of the cellular chaperone machinery. These large complexes consist of two stacked 7-9 membered rings, each containing a central cavity. Substrates are folded within the cavity in an ATP-dependent manner. TRiC is a complex of eight different, essential proteins. As each of the genes encoding the eight subunits is essential for cell viability and no protocol has been developed to overexpress this enzyme to high levels, several groups have turned to the archaeal homolog of TRiC from Methanococcus maripaludis (MmCpn) as a model system for the study of the type II chaperonin family.
# MmCpn was kindly provided by the laboratory of Judith Frydman.
# 1. Dispense 1.5 ul enzyme of either TriC at 100 nM or MmCpn at 50 nM final concentration.
# 2. Transfer 23 nl of compound to plate, incubate 5 min at RT.
# 3. 1.5 ul ATP at 30 uM at final concentration dispensed into plate.
# 4. Incubate for 10 minutes at 37C (MmCPN), 30C (TriC).
# 5. 3 ul of the Cisbio ADP Transcreener HTRF detection reagent prepared according to protocol dispensed into plate.
# 6. Incubate for 5 minutes.
# 7. Read using EnVision plate reader at Excitation = 320nm and Emission = 590nm, 665nm
# Chain of Methanococcus maripaludis chaperonin (MmCpn) (Q6LX38 1-543): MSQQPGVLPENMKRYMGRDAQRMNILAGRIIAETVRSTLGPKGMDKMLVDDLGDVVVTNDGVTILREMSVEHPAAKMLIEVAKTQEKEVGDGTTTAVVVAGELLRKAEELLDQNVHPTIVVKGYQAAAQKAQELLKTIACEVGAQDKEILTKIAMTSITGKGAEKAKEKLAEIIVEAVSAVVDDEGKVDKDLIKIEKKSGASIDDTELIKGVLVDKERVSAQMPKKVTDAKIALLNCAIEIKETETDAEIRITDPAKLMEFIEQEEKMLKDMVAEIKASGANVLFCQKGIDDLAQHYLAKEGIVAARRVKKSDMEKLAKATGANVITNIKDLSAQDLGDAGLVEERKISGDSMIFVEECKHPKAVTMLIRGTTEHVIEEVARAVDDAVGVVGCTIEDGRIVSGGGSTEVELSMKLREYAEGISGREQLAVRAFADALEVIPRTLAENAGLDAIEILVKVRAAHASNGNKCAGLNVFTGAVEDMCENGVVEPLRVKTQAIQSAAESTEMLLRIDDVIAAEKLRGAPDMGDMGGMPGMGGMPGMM
row,Structure (SMILES),"activity change, negative = inhibition"
1,CCCn1c(=O)c2[nH]c(-c3ccc(OCC(=O)NCCN)cc3)nc2n(CCC)c1=O,-9.5% (inactive)
2,c1ccc(-c2ccccn2)nc1,0.314% (inactive)
3,CCCN(CC1CC1)c1nc(C)nc(Nc2c(Cl)cc(Cl)cc2Cl)c1Cl,0.923% (inactive)
4,Nc1ncnc2c1c(I)cn2[C@@H]1C[C@H](N)[C@@H](O)[C@H]1O,0.184% (inactive)
5,CN(C)CCC(c1ccc(Cl)cc1)c1ccccn1 (stereo not given),-0.242% (inactive)
6,O=C1/C(=C/c2ccsc2)CC/C1=C\c1cccs1,0.474% (inactive)
7,Cn1cc(C2=C(c3ccc(Cl)cc3Cl)C(=O)NC2=O)c2ccccc21,-1.68% (inactive)
8,Nc1ncnc2c1ncn2[C@@H]1O[C@H](COP(=O)(O)CP(=O)(O)OP(=O)(O)O)[C@@H](O)[C@H]1O,1.9% (inactive)
9,CC(C)Cc1ccc([C@H](C)C(=O)O)cc1,0.334% (inactive)
10,COc1cc2nc(N3CCN(C(=O)OCc4ccccc4)C(C(=O)NC(C)(C)C)C3)nc(N)c2cc1OC (stereo not given),-3.81% (inactive)
11,CC1(C)CCC=[N+]1[O-],-0.648% (inactive)
12,OCC1O[C@H](O)C(Cl)C(O)C1O (stereo not given in full),1.03% (inactive)
13,Ic1ccc(N2CCN(Cc3c[nH]c4ncccc34)CC2)cc1,-15% (inactive)
14,O=c1[nH]c2cc([N+](=O)[O-])c([N+](=O)[O-])cc2[nH]c1=O,-1.92% (inactive)
15,CC(C)(C)c1ccc(S(=O)(=O)/C=C/C#N)cc1,1.19% (inactive)
16,CC(=O)/C=C1\C(=O)N(C)c2ccccc21,-0.158% (inactive)
17,COc1cc(SC)ccc1C(=O)N1CCC(Cc2ccccc2)CC1,-1.05% (inactive)
18,CCCCC#Cc1nc(NC)c2ncn([C@@H]3O[C@H](CO)[C@@H](O)[C@H]3O)c2n1,0.794% (inactive)
19,CO/N=C(\C(=O)N[C@@H]1C(=O)N2C(C(=O)O)=C(COC(C)=O)CS[C@H]12)c1csc(N)n1,-0.635% (inactive)
20,CN1CCc2cc(O)c(O)cc2C(c2ccccc2)C1 (stereo not given),0.563% (inactive)

row,Structure (SMILES),"activity change, negative = inhibition"
1,N#C/C(=C\c1ccc(O)c(O)c1)C(=O)NCCCc1ccccc1,0.42% (inactive)
2,Nc1nc(SCc2ccc([N+](=O)[O-])cc2)c2ncn([C@@H]3O[C@H](CO)[C@@H](O)[C@H]3O)c2n1,3.14% (inactive)
3,CC(N)C(=O)OC(C)(C)Cc1ccc(Cl)cc1 (stereo not given),0.761% (inactive)
4,CN=c1nc(-c2ccccc2)n(-c2ccccc2)s1,0.637% (inactive)
5,O=c1[nH]c2cc(C(F)(F)F)ccc2n1-c1cc(C(F)(F)F)ccc1O,2.86% (inactive)
6,CCCCC/C=C\CC(O)/C=C/c1cccc(CC(O)CCCCO)n1 (stereo not given),-0.537% (inactive)
7,CNCC[C@H](Oc1ccc(C(F)(F)F)cc1)c1ccccc1,6.78% (inactive)
8,Nc1nc(Cl)nc2c1ncn2[C@@H]1O[C@H](CO)[C@@H](O)[C@H]1O,10.8% (inactive)
9,COc1cc(C(O)CO)ccc1OS(=O)(=O)O (stereo not given),0.599% (inactive)
10,Cc1cc(NC2CCCCC2)nc(-n2nc(C)cc2C)n1,4.03% (inactive)
11,OC[C@H]1O[C@@H](n2cnc3c(NC4CCCCC4)ncnc32)[C@H](O)[C@@H]1O,0.007% (inactive)
12,NC[C@@H]1O[C@H](C23CC4CC(CC(C4)C2)C3)Cc2c1ccc(O)c2O,3.25% (inactive)
13,CN1CC(=O)N/C1=N/C(=O)Nc1cccc(Cl)c1,1.83% (inactive)
14,O=[N+]([O-])c1ccc(CSc2ncnc3c2ncn3[C@@H]2O[C@H](CO)[C@@H](O)[C@H]2O)cc1,1.53% (inactive)
15,CCCCCCCCCCCCCCCC(=O)OC(CC(=O)O)C[N+](C)(C)C (stereo not given),0.563% (inactive)
16,NC(=S)c1ccc[n+]([C@@H]2O[C@@H](COP(=O)([O-])OP(=O)(O)OC[C@H]3O[C@@H](n4cnc5c(N)ncnc54)[C@H](OP(=O)(O)O)[C@@H]3O)C(O)C2O)c1 (stereo not given in full),0.821% (inactive)
17,CN1CCc2ccccc2Cc2[nH]c3ccccc3c2CC1,1.15% (inactive)
18,NCCCCCCCCCCN,0.0681% (inactive)
19,NCCCS(=O)(=O)O,1.11% (inactive)
20,N[C@@H](CC(=O)O)C(=O)O,3.1% (inactive)
